Common to all, as to experiment: glycan array binding signal (z-score within array); higher = stronger binding
Holding throughout (settings): glycan notation: IUPAC condensed, linker removed

The target in test [1] is GlcNAc(b1-4)GlcNAc(b1-4)GlcNAc. An outline of the steps: (§1)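 Glycan array data were curated from 3228 arrays in the Consortium for Functional Glycomics database and kept only where the protein sequence was available. Glycan names were converted to IUPAC-condensed notation, and columns mapping to the same glycan were averaged. The binding signal is a within-array Z-score, averaged across arrays of the same protein sequence at different concentrations or buffers and across linkers. Negative Z-scores can be read as non-binding.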

The next test deals with Kdn(a2-3)Gal(b1-4)GlcNAc. Summed up: as §1
The target of test [2] is Man(a1-2)Man(a1-6)[Man(a1-3)]Man(a1-6)[Man(a1-2)Man(a1-2)Man(a1-3)]Man. Summed up: as §1
In test [3] the target is Man(a1-3)[Man(a1-6)]Man(a1-6)[Man(a1-3)]Man(b1-4)GlcNAc(b1-4)GlcNAc. Summed up:
as §1

The target of a further test is Man(a1-6)Man. An outline of the steps:
as §1

Another test has as its target Man(b1-4)GlcNAc. Summed up: as §1
In test [4] the target is Neu5Ac(a2-3)Gal(b1-3)GalNAc(b1-4)[Neu5Ac(a2-3)]Gal(b1-4)Glc. Summed up: as §1
In test [5] the target is Neu5Ac(a2-3)Gal(b1-4)GlcNAc(b1-2)Man(a1-3)[Neu5Ac(a2-6)Gal(b1-4)GlcNAc(b1-2)Man(a1-6)]Man(b1-4)GlcNAc(b1-4)GlcNAc. Summed up:
as §1

The target in test [6] is Neu5Ac(a2-3)Gal(b1-4)GlcNAc(b1-3)Gal(b1-3)GlcNAc. Summed up:
as §1

Test [7] addresses Neu5Ac(a2-3)Gal(b1-4)[Fuc(a1-3)]GlcNAc(b1-3)Gal(b1-4)[Fuc(a1-3)]GlcNAc(b1-3)Gal(b1-4)[Fuc(a1-3)]GlcNAc. Summed up: as §1
The target of test [8] is Neu5Ac(a2-6)Gal(b1-4)GlcNAc(b1-3)Gal(b1-4)GlcNAc(b1-3)Gal(b1-4)GlcNAc. An outline of the steps: as §1

Only a selection was taken, and the strongest signals are over-represented in it overall.

B1: CD72 ectodomain (Homo sapiens), P21854 (protein)
chain: RYLQVSQQLQQTNRVLEVTNSSLRQQLRLKITQLGQSAEDLQGSRRELAQSQEALQVEQRAHQAAEGQLQACQADRQKTKETLQSEEQQRRALEQKLSNMENRLKPFFTCGSADTCCPSGWIMHQKSCFYISLTSKNWQESQKQCETLSSKLATFSEIYPQSHSYYFLNSLLPNGGSGNSYWTGLSSNKDWKLTDDTQRTRTYAQSSKCNKVHKTWSWWTLESESCRSSLPYICEMTAFRFPD
As to B1, the “glycan array binding signal (z-score)” value in test [1] is 0.82; with Kdn(a2-3)Gal(b1-4)GlcNAc, 0.726; in test [2], -0.32; in [3], 0.977; in the test with Man(a1-6)Man, -0.096; in the test with Man(b1-4)GlcNAc it was 2.32. The “glycan array binding signal (z-score)” value in [4] was -0.087; in test [5], 0.127; in test [6], 1.03; in test [7], 1.73; in test [8] it was 0.371.

The values above are taken from the supplement of paper PMC8728848.
